Reference: PubChem BioAssay (Tox21)
Active and inactive are the calls of the source. The call rests on the fitted dose curve; in most records, active means well fitted curve in the direction sought with a large enough effect in the repeat runs; inconclusive means weak or mixed curves; inactive means flat fitted curve, though single readings scatter. Starred links: 1 amine or outer side, 2 acyl side, 3 side chain; linkers in the order of their positions; H or OH if unused. Positions of bridges follow the written chain, without caps; N, C: chain ends. Non-standard residues stand in square brackets, D forms with d. Residues, ends and D or L forms follow the SMILES beside them. *: point of attachment. X5 = NC1=N[C@@H]([C@H](N[*:1])C(=O)[*:2])C[C@H](O)N1; ΔAla(Z-3-ureido) = NC(=O)N/C=C(\N)C(=O)O; β3hOrn = NCCC[C@H](N)CC(=O)*; Orn = NCCC[C@H](N)C(=O)O; Dap = NC[C@H](N)C(=O)O; Mpa = O=C(O)CCS

Experiment: qHTS assay to test for compound auto fluorescence at 460 nm (blue) in HepG2 cell free culture (AID 720685)
Details: Cell-free culture medium, blue autofluorescence 405/460 nm; series mostly up to 46 µM; fluorescence, % of fluorescent control: at the top concentration
Summary of the method: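 Cell-free plates of MEM plus 10% FBS received 23 nL compound or DMSO vehicle; blue-channel (405/460 nm) intensity scored against triamterene as reference fluorophore.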
On the % scale 0 is the no-effect control and ±100 the full control effect.

| SMILES | fluorescence, % of fluorescent control |
| --- | --- |
| COc1ccc2c(=O)c(C)c(-c3ccccc3)oc2c1CN(C)C | 0.0038% (inactive) |
| CCOC(=O)COc1ccc2c(C)c(CCN(CC)CC)c(=O)oc2c1 | 1.49% (inactive) |
| O=C(O)[C@H](CC(=O)N1C[C@H]2CCCC[C@H]2C1)Cc1ccccc1 | -0.0596% (inactive) |
| C=C1/C(=C\C=C2/CCC[C@]3(C)[C@@H]([C@H](C)OCCC(C)(C)O)CC[C@@H]23)C[C@@H](O)C[C@@H]1O | 0.212% (inactive) |
| N=C(N)c1ccc(OCCCOc2ccc(C(=N)N)cc2Br)c(Br)c1 | -0.014% (inactive) |

Experiment: qHTS assay to test for compound auto fluorescence at 535 nm (green) in HepG2 cell free culture (AID 720686)
Details: Cell-free medium, green autofluorescence 485/535 nm; series mostly up to 46 µM; fluorescence, % of fluorescein control: at the top concentration

| SMILES | Potency | fluorescence, % of fluorescein control |
| --- | --- | --- |
| COCC1=C(C(=O)OC(C)OC(=O)OC(C)C)N2C(=O)[C@@H](NC(=O)/C(=N\OC)c3csc(N)n3)[C@H]2SC1 (stereo partly specified) | inactive |  |
| CO[C@@H]1[C@@H](O[C@@H]2O[C@H](C)[C@@H](O[C@H]3C[C@@](C)(O)[C@@H](OC(=O)CC(C)C)[C@H](C)O3)[C@H](N(C)C)[C@H]2O)[C@@H](CC=O)C[C@@H](C)[C@@H](O)/C=C/C=C/C[C@@H](C)OC(=O)C[C@H]1O | inactive |  |
| CC(=O)O[C@H]1C[C@@H]2CC[C@@H]3[C@H](CC[C@@]4(C)[C@H]3C[C@H](N3CC[N+](C)(C)CC3)[C@@H]4OC(C)=O)[C@@]2(C)C[C@@H]1N1CC[N+](C)(C)CC1 |  | -0.129% (inactive) |
| NCCC[C@H](N)CC(=O)N[C@H]1CNC(=O)[C@H]([C@H]2C[C@H](O)NC(N)=N2)NC(=O)/C(=C/NC(N)=O)NC(=O)[C@H](CO)NC(=O)[C@H](CO)NC1=O (β3hOrn-[Dap]SS[ΔAla(Z-3-ureido)][X5]; lactam 1-C) |  | -0.0098% (inactive) |
| CCOc1ccc(C[C@H]2NC(=O)CCSSC[C@@H](C(=O)N3CCC[C@H]3C(=O)N[C@@H](CCCN)C(=O)NCC(N)=O)NC(=O)[C@H](CC(N)=O)NC(=O)[C@H]([C@@H](C)O)NC(=O)[C@H]([C@@H](C)CC)NC2=O)cc1 ([Mpa][dY](Et)ITNCP[Orn]G-NH2; disulfide 1-6) |  | -0.0943% (inactive) |
| O=P(O)(O)C(O)(Cc1cnc2ccccn12)P(=O)(O)O |  | 0.0144% (inactive) |
| OCC(O)COc1ccc(Cl)cc1 (stereo unspecified) |  | 0.0924% (inactive) |
| CCCCCCCCCCCCCCCC(=O)OC[C@@H](NC(=O)C(Cl)Cl)[C@H](O)c1ccc([N+](=O)[O-])cc1 |  | -0.0186% (inactive) |
| NC(=O)Oc1ccc(Cc2ccccc2)cc1 |  | -0.0127% (inactive) |
| CCCC(CCC)C(N)=O |  | 0.0033% (inactive) |
| CC1CC(OC(=O)C(O)c2ccccc2)CC(C)(C)C1 (stereo unspecified) |  | 0.0433% (inactive) |
| OC(CN1CCCCC1)c1cc(-c2ccccc2)on1 (stereo unspecified) |  | 0.0119% (inactive) |
| CCC(c1ccccc1)c1noc(CCN(CC)CC)n1 (stereo unspecified) |  | -0.0146% (inactive) |
| O=S(O)CNc1ccc(S(=O)(=O)c2ccc(NCS(=O)O)cc2)cc1 |  | -0.0115% (inactive) |
| C=CCN1CCCC1CNC(=O)c1cc(S(N)(=O)=O)cc(OC)c1OC (stereo unspecified) |  | -0.0305% (inactive) |
| CCCCCCCCCCCCCCCCCC(=O)OCCO |  | -0.125% (inactive) |

| SMILES | Potency | fluorescence, % of fluorescein control |
| --- | --- | --- |
| CCCCCCCCCCCCCCCCCCCCCC(=O)Nc1ccn([C@@H]2O[C@H](CO)[C@@H](O)[C@@H]2O)c(=O)n1 |  | -0.146% (inactive) |
| CCCCOC(=O)C(=O)Nc1cccc(-c2nn[nH]n2)c1 |  | -0.0214% (inactive) |
| CCOC(=O)[C@H](CCc1ccccc1)N[C@H]1CCCN2CCC[C@@H](C(=O)O)N2C1=O |  | -0.0082% (inactive) |
| CC(C)CN(C[C@@H](O)[C@H](Cc1ccccc1)NC(=O)O[C@@H]1CCOC1)S(=O)(=O)c1ccc(N)cc1 |  | 0.0219% (inactive) |
| O.O=C([O-])CC([S-])C(=O)[O-].[Au+].[Na+].[Na+] (stereo unspecified) |  | 0.0087% (inactive) |
| O=P(O)(O)C(Sc1ccc(Cl)cc1)P(=O)(O)O |  | -0.159% (inactive) |
| O=C(CCCN1CCC(C(=O)c2ccc(F)cc2)CC1)c1ccc(F)cc1 |  | 0.14% (inactive) |
| C[C@H]1C[C@H]2[C@@H]3CCC4=CC(=O)C=C[C@]4(C)[C@@]3(F)[C@@H](O)C[C@]2(C)[C@@]1(O)C(=O)CCl |  | 0.0067% (inactive) |
| CC#CCC(C)[C@H](O)/C=C/[C@@H]1[C@H]2C/C(=C/CCCC(=O)O)C[C@H]2C[C@H]1O (stereo partly specified) |  | -0.0004% (inactive) |
| NCCC[C@H](N)C(=O)O |  | -0.109% (inactive) |
| CN1[C@@H]2CCC[C@H]1CC(NC(=O)c1nn(C)c3ccccc13)C2 (stereo partly specified) |  | -0.0178% (inactive) |
| CS(=O)(=O)NC(=O)CCC/C=C\C[C@H]1C(=O)C[C@@H](O)[C@@H]1/C=C/[C@H](O)COc1ccccc1 |  | 0.0568% (inactive) |
| OC[C@@H](O)C(O)[C@H](O)CO |  | -0.0215% (inactive) |
| N[C@@H](C(=O)N[C@@H]1C(=O)N2C(C(=O)O)=C(CSc3cn[nH]n3)CS[C@H]12)c1ccc(O)cc1 |  | 0.0158% (inactive) |
| CC1(C)S[C@@H]2[C@H](NC(=O)Cc3ccccc3)C(=O)N2[C@H]1C(=O)O |  | -0.01% (inactive) |
